Source: PubChem BioAssay (National Center for Advancing Translational Sciences (NCATS))
Compounds with a hit are over-represented: about 19% of the library has one in this group of screens.
ELG1 DNA repair: blocks ELG1-dependent DNA repair in HEK293T cells | HEK293T ELG1-luciferase reporter, luminescence, 16 h; DNA damage induced by 5-fluorouridine | Potency, µM (titrated, usually from 46.1 µM), without a hit: top-dose activity change, negative = inhibition, actives largely listed as inhibitors | hit rate 2.3% among 330,000 | AID 504467; note: potency is the fitted concentration of half-maximal effect; nearly all actives have a fitted effect of over 55% in size
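Luminescence from the luciferase reporter, measured 30 min after ONE-Glo reagent at room temperature, was the read-out. Beforehand, 2,000 cells per well were exposed for 16 hr at 37 °C to 5-fluorouridine together with compound or vehicle.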
IL1B secr inh: inflammasome signaling inhibition, IL-1 beta readout; THP-1 LPS/ATP IL-1B secretion, AlphaLISA, 16 h; active compounds read low; activity change, % at 57.5 µM; hit rate 4.7% among 360,000; AID 743279; in the data active = activity change below about -50%; inconclusive = mostly about -30% to -49%
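THP-1 cells pretreated 1 hr with compounds (up to 57.5 uM final), then stimulated with LPS (250 ng/mL final) plus ATP (1.25 mM final); secreted IL-1B measured by AlphaLISA after 16 hr, decreased signal indicating inhibition.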
HT1080 IDH1KD tx: toxicity to HT-1080 IDH1 knockdown cells (counter line) | hit rate 2% among 360,000 | AID 686971 | Potency, µM (doses to about 46.1 µM), without a hit: top-dose activity, negative = toxicity, usual class: cytotoxic | HT-1080 IDH1 knockdown viability, ATP luminescence, 48 h;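 note: potency is the fitted concentration of half-maximal effect; 0% = DMSO wells and -100% = cell-free medium wells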
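Viability of IDH1-knockdown HT-1080 fibrosarcoma cells was assessed by CellTiter-Glo after 48 h at 37 °C with titrated compound; concentration-effect curves were classified by fit quality and response size.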
DT40 TDP1 CPT: DT40-hTDP1 cell growth loss with CPT. hit rate 12% among 420,000. chicken DT40 Tdp1-/-;hTDP1 cells + 20 nM CPT, ATP luminescence, 48 h. Potency, µM (highest dose often 46.2 µM), for the others: top-dose activity change, negative = growth inhibition, usual class: inhibitors; note: potency is the fitted concentration of half-maximal effect; nearly all actives have a fitted effect of over 55% in size
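Chicken DT40 Tdp1-/- cells stably complemented with human TDP1 were seeded at 400 cells/well in medium containing 20 nM camptothecin, exposed to pin-transferred compounds, and grown at 37 °C for at least 48 hr. Viability was read as ATP luminescence.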
DT40 TDP1 no CPT: qHTS for Inhibitors of human tyrosyl-DNA phosphodiesterase 1 (TDP1): qHTS in cells in absence of CPT | DT40 Tdp1-/- hTDP1 cells, no CPT, ATP luminescence, 48 h | Potency, µM (highest dose often 46.2 µM), without a hit: top-dose activity change, negative = growth inhibition, actives largely listed as inhibitors | hit rate 15% among 420,000; note: potency is the fitted concentration of half-maximal effect; nearly all actives have a fitted effect of over 55% in size
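Compound effects on proliferation are scored in DT40 Tdp1-/-;hTDP1 cells in the absence of CPT. ATP levels (CellTiter-Glo luminescence) are recorded after a ≥48 hr, 37 °C incubation.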
HT1080NT lethal: kills 2HG-producing HT-1080-NT fibrosarcoma cells. HT-1080-NT fibrosarcoma viability, CellTiter-Glo ATP luminescence, 48 h. Potency, µM (top dose mostly 46.1 µM), inactives show at the highest dose activity, negative = less viability, usual class: cytotoxic. hit rate 1.6% among 360,000;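 note: NT is the 2HG producing partner of a matched IDH1 knockdown line; potency is the fitted concentration of half-maximal effect; 0% = DMSO-treated cells and -100% = media-only wells without cells; nearly all actives have a fitted effect of over 55% in size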
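Luminescent CellTiter-Glo readout after 48 hours of compound exposure at 37 degrees C defined viability of HT-1080-NT cells. Activity was normalized to DMSO wells and cell-free media wells; concentration-response curves were fitted and assigned curve classes.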
Numbers without * were called inactive; i = inactive; ? = inconclusive; · = not tested or not shown. Unless noted, calls come from the whole dose curve; as a rule, active = well fitted curve in the direction sought with a large enough effect; inconclusive = small, poorly fitted or top-dose-only effect, or another doubt; inactive = no such curve, though single readings can be large; an effect the other way counts as inactive or inconclusive. Unless noted, % is set by controls: 0 for no effect and ±100 for the full control effect.

SMILES	ELG1 DNA repair	IL1B secr inh	HT1080 IDH1KD tx	DT40 TDP1 CPT	DT40 TDP1 no CPT	HT1080NT lethal
COC(=O)c1ccc(CNC(=O)COC(=O)/C=C/c2ccc(O)c(OC)c2)cc1	?	-68.1*	8.1%	?	?	8.2%
O=C1C2C3c4ccccc4C(c4ccccc43)C2C(=O)N1Cc1ccccn1 (stereo not drawn)	6.2%	19.1	2.2%	23.1µM*	23.1µM*	3.0%
COc1ccccc1NC(=O)c1oc2ccccc2c1NC(=O)C1CCCCC1	·	·	·	-23.0%	?	·
Oc1ccc(Cl)cc1CNCc1ccc(Cl)nc1	17.3%	-3.2	-0.6%	0.1%	-3.2%	-15.5%
O=C(COC(=O)COc1ccc(Cl)cc1Cl)NC1CCCC1	11.8%	8.2	-4.9%	-3.1%	-12.9%	-1.1%
O=C(CCCc1nc(-c2ccccc2)no1)NC1CCCCC1	-13.7%	23.6	-4.0%	-23.2%	-20.1%	-4.8%
CC(=O)c1ccc(N2CCN(c3ccc(S(=O)(=O)NCCN(C)C)cc3[N+](=O)[O-])CC2)cc1	-2.3%	8.6	0.8%	?	?	-0.1%
CC1CCC2(CC1)NC(=O)N(CC(=O)N(Cc1ccccc1)C(C)(C)C)C2=O (stereo not drawn)	5.6%	5.1	8.2%	-21.0%	?	10.9%
CCC(C)NC(=O)C1CCCN(S(=O)(=O)c2ccc3c(c2)CC(C)N3C(C)=O)C1 (stereo not drawn)	9.5%	28.8	1.8%	?	?	13.3%
CCCOc1ccc(-c2nn(-c3ccccc3)cc2/C=C2\SC(N)=NC2=O)cc1C	-20.7%	-8.3	8.1%	16.4µM*	?	12.4%
Cc1cc(C)c2c(c1)NC(c1cc3c(cc1Br)OCO3)C1CC=CC21 (stereo not drawn)	7.2%	0.0	-18.5%	-20.6%	?	-15.7%
Cc1ccccc1-c1cnc2c(c1)C(=O)N([C@H](C)CO)C[C@@H](C)[C@H](CN(C)C(=O)c1ccncc1)O2	·	-6.3	10.2%	5.1%	4.7%	10.7%
CN(Cc1ccccc1)C(=O)c1[nH]cnc1C(=O)N[C@@H](CCCCNC(=O)OC(C)(C)C)C(=O)OC(C)(C)C	?	?	-5.7%	16.4µM*	?	-2.4%
COc1ccc(/C=C/C(=O)c2c(O)c(OC)c3occc3c2OC)cc1OC	·	·	11.2µM*	11.2µM*	10µM*	17.8µM*
O=C(NCc1ccco1)C1CC(=O)N(c2ccc(O)cc2)C1 (stereo not drawn)	6.3%	14.7	11.5%	20.6µM*	25.9µM*	10.1%
S=c1nc(-c2ccccc2Br)[nH][nH]1	15.5%	33.2	10µM*	?	-16.5%	7.08µM*
Cc1cc(C)c(C(N)=O)c(Nc2ccc(F)cc2)n1	2.3%	-4.3	-0.9%	5.3%	-21.9%	14.4%
CCN(Cc1ccccc1)S(=O)(=O)c1ccc(C(=O)Nc2nnc(C)o2)cc1	-12.4%	69.9	?	23.1µM*	?	-21.6%
Cc1ccc(C)c(OCc2cc(C(=O)N3CC[C@@H]4CCCC[C@H]4C3)no2)c1	?	i	-1.6%	?	25.9µM*	4.0%
c1nc(SSc2ncnc3nc[nH]c23)c2[nH]cnc2n1	·	?	1.3µM*	5.8µM*	7.31µM*	2.31µM*
COc1cccc(CCNC(=O)Cn2c(-c3cccs3)cc3ccccc32)c1	·	·	·	20.6µM*	?	·
CSc1ccc(C(=O)C2CCCN(Cc3cccn3-c3cccnc3)C2)cc1 (stereo not drawn)	?	-96.5*	-20.4%	4.61µM*	5.17µM*	?
COc1ccc(Cn2c(SCc3ccc(C(=O)NC(C)c4ccccc4)cc3)nc3cccnc32)cc1 (stereo not drawn)	·	·	·	-0.3%	?	·
CCOc1cccc(CN(CC)CC2CCCN(CCc3cccc(OC)c3)C2)c1O (stereo not drawn)	-5.9%	-18.8	-22.6%	?	16.4µM*	-27.1%
COc1ccc(-n2c(=O)c3ccccc3n(Cc3ccccc3F)c2=O)cc1OC	?	-6.3	0.3%	?	?	-1.5%
SMILES	ELG1 DNA repair	IL1B secr inh	HT1080 IDH1KD tx	DT40 TDP1 CPT	DT40 TDP1 no CPT	HT1080NT lethal
CCN(CC(=O)Nc1c(F)cccc1F)C(=O)Cc1sc(C)nc1-c1ccc(F)cc1	-4.1%	-1.1	-6.0%	-2.5%	-8.6%	-1.5%
COc1ccc(C(=O)N/N=C/c2ccc(OC)c(COc3c(F)c(F)cc(F)c3F)c2)cc1	-22.5%	54.5	-23.4%	?	0.9%	-8.7%
Cc1ccc(NC(=O)COC(=O)c2cc(=O)c3ccccc3o2)cc1F	6.9%	-5.4	-0.7%	-14.3%	27.1%	-2.5%
Cc1ccc(NS(=O)(=O)c2cc3c4c(c2)CC(=O)N4CCC3)cc1C	-7.1%	42.4	-1.2%	13µM*	-5.2%	-8.3%
O=C(C1CCN(S(=O)(=O)c2cccc3nonc23)CC1)N1CCN(c2ccccc2)CC1	·	·	·	?	23.1µM*	·
CCCc1noc2c1/C(=N\O)CC(c1ccccc1)C2 (stereo not drawn)	?	-4.8	-8.0%	-20.4%	?	-7.7%
COC(=O)N1C(=O)[C@@](c2ccccc2)(C2CCCCC2)N1C(=O)OC	-0.3%	-102.8*	-22.5%	?	18.4µM*	?
CCOCCCNC(=O)c1ccc(CN2CCc3ccccc3C2)cc1	·	38.9	-0.8%	?	?	2.1%
CCOC(=O)c1[nH]c(C)c(CCC(=O)N2CCN(c3cccc(C)c3C)CC2)c1C	·	·	·	14.6µM*	18.4µM*	·
COc1cccc2oc3ccc(C#Cc4ccccn4)cc3c(=O)c12	?	-21.5	-4.0%	11.6µM*	?	-0.2%
CCOc1ccc(/C=C/c2nc(C#N)c(NCCCN(C)C)o2)cc1	21.0%	-76.0*	?	20.6µM*	?	?
COc1ccc(C=O)cc1COc1ccccc1F	-2.2%	55.7	?	?	?	-17.8%
CCOC(=O)N1CCN(C(=O)/C=C/c2ccc(C(C)(C)C)cc2)CC1	?	?	-5.0%	?	16.4µM*	-11.8%
Cc1ccc(S(=O)(=O)N2CCOCC2)cc1C(=O)OCC(=O)NCCc1ccccc1	-3.6%	5.9	5.4%	?	?	0.3%
